Among the test systems are NCI-H23 lung; NCI-H226 lung; NCI-H322M lung; HOP-62 NSCLC; NCI-H460 lung; HOP-92 NSCLC; NCI-H522 lung; A549/ATCC NSCLC; 786-0 renal; COLO 205 colon; DU-145 prostate; K-562 leukemia; MALME-3M melanoma; MDA-MB-231 breast; RXF 393 renal; SF-268 CNS; SF-295 CNS; SF-539 CNS; UACC-257 melanoma; M14 melanoma.
Holding throughout (assay): NCI-60 one-dose screen, 48 h (100 = growth as untreated, 0 = no growth, -100 = all killed)
Settings in all cases: 10 µM unless noted

SMILES strings stand for the structures. Compounds without any hit were thinned out: in the full panel of roughly 83,000, 20% have a hit.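 Treatment: one concentration, 48 hours, 96-well format. Scoring: percent growth, with anything below 10 considered active.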 Unmarked numbers belong to inactive results. Calls of active or inactive are those of the source.

For the molecule `Nc1ccc(S(=O)(=O)O)c2cc(S(=O)(=O)O)cc(O)c12`, the growth in the experiment with NCI-H23 lung is 110%; with NCI-H226 lung, 105%; in the experiment on NCI-H322M lung, 117%; in the experiment on HOP-62 NSCLC, 107%; in the experiment on NCI-H460 lung it was 108%; in the experiment with HOP-92 NSCLC, 124%. The growth in the experiment with NCI-H522 lung was 103%; with A549/ATCC NSCLC it was 104%; in the experiment with 786-0 renal, 101%; in the experiment on COLO 205 colon, 105%; with DU-145 prostate, 105%; in the experiment with K-562 leukemia it was 117%. In addition, the growth in the experiment on MALME-3M melanoma was 109%; with MDA-MB-231 breast, 106%; in the experiment with RXF 393 renal, 114%; with SF-268 CNS, 111%; with SF-295 CNS it was 110%; in the experiment with SF-539 CNS it was 95.8%. Moreover, the growth was 109% in the experiment on UACC-257 melanoma and 90.7% with M14 melanoma.

Regarding `Cc1nc2ccc(-n3ncc(C(=O)c4cc5ccccc5[nH]4)c3N)cc2[nH]1`, the growth in the experiment on NCI-H23 lung is 74%; in the experiment with NCI-H226 lung it was 48.4%; in the experiment with NCI-H322M lung, 86.5%; with HOP-62 NSCLC it was 55.9%; in the experiment with NCI-H460 lung it was 5.14% (active); in the experiment on HOP-92 NSCLC, 74.8%. Also, the growth in the experiment with NCI-H522 lung is 36.5%; with A549/ATCC NSCLC, 36.9%; with 786-0 renal it was 55.2%; in the experiment with COLO 205 colon it was 38.7%; with DU-145 prostate, 60.7%; with K-562 leukemia, 17.4%. Further, the growth with MALME-3M melanoma is 64.5%; in the experiment on MDA-MB-231 breast it was 53.9%; in the experiment on RXF 393 renal, 15.5%; in the experiment on SF-268 CNS it was 50.5%; with SF-295 CNS, 53.5%; in the experiment with SF-539 CNS it was -2.11% (active). Moreover, the growth with UACC-257 melanoma is 79.5%; in the experiment with M14 melanoma, 61.1%.

For the molecule `Cc1cnc(NC(=O)Nc2cc(Br)c(C)cc2OC[C@@H]2CNCCO2)cn1`, the growth with NCI-H23 lung is 15%; with NCI-H226 lung, 51.2%; with NCI-H322M lung it was 34.3%; with HOP-62 NSCLC, 12.5%; in the experiment on NCI-H460 lung it was 4.27% (active); in the experiment with HOP-92 NSCLC, 35%. In addition, the growth with NCI-H522 lung is -16.4% (active); in the experiment with A549/ATCC NSCLC it was 17.5%; in the experiment on 786-0 renal it was 2.83% (active); with COLO 205 colon, 3.34% (active); in the experiment with DU-145 prostate, 24%; in the experiment on K-562 leukemia, -42.2% (active). Besides, the growth in the experiment on MALME-3M melanoma was -48.1% (active); in the experiment on MDA-MB-231 breast, 22.2%; with RXF 393 renal, -14.8% (active); in the experiment on SF-268 CNS, 33.6%; in the experiment with SF-295 CNS, 4.01% (active); in the experiment with SF-539 CNS, -75.8% (active). In addition, the growth with UACC-257 melanoma is -76.8% (active); in the experiment on M14 melanoma, -84.5% (active).

As for `Cc1cc(C)n(CC(=O)Nc2ccc(-c3nc4ccccc4s3)cc2)n1`, the growth with NCI-H23 lung was 93.8%; in the experiment on NCI-H226 lung it was 100%; in the experiment on NCI-H322M lung it was 99.9%; with HOP-62 NSCLC it was 105%; with NCI-H460 lung, 102%; with HOP-92 NSCLC it was 97.7%. Also, the growth with NCI-H522 lung was 103%; with A549/ATCC NSCLC, 94.7%; in the experiment with 786-0 renal, 106%; with COLO 205 colon, 112%; with DU-145 prostate, 103%; in the experiment on K-562 leukemia, 100%. In addition, the growth was 108% in the experiment on MALME-3M melanoma; 108% in the experiment with MDA-MB-231 breast; 129% in the experiment on RXF 393 renal; 100% in the experiment with SF-268 CNS; 103% with SF-295 CNS; 98.6% in the experiment with SF-539 CNS. Besides, the growth was 107% in the experiment with UACC-257 melanoma and 111% in the experiment on M14 melanoma.

Turning to `CN1CCC(CNc2ccc3ncc(-c4cccc(OC(F)(F)F)c4)n3n2)CC1`, the growth in the experiment with NCI-H23 lung is -14.9% (active); with NCI-H226 lung it was -8.6% (active); with NCI-H322M lung it was 8.29% (active); with HOP-62 NSCLC, -53.1% (active); in the experiment with NCI-H460 lung, -45.8% (active); with HOP-92 NSCLC, -56.8% (active). Further, the growth was -69.7% (active) in the experiment with NCI-H522 lung; -38.4% (active) with A549/ATCC NSCLC; -81.6% (active) with 786-0 renal; -88.6% (active) in the experiment on COLO 205 colon; 22.5% in the experiment on DU-145 prostate; -47.3% (active) in the experiment on K-562 leukemia. Further, the growth in the experiment with MALME-3M melanoma is -90.2% (active); in the experiment with MDA-MB-231 breast, -80.3% (active); with RXF 393 renal, -70.7% (active); in the experiment on SF-268 CNS, -33.1% (active); with SF-295 CNS, -71.2% (active); with SF-539 CNS, -91.4% (active). For the same molecule, the growth in the experiment with UACC-257 melanoma is -87.4% (active); in the experiment with M14 melanoma it was -73.3% (active).

For the molecule `COc1cc2cc(NCc3ccc(F)cc3)nc(C)c2cc1OC`, the growth was 26.5% in the experiment with NCI-H23 lung; 48.5% with NCI-H226 lung; 52.5% in the experiment with NCI-H322M lung; 54.7% in the experiment on HOP-62 NSCLC; 26.4% with NCI-H460 lung; 25.3% in the experiment on HOP-92 NSCLC. Besides, the growth with NCI-H522 lung is 59.9%; in the experiment with A549/ATCC NSCLC, 47.9%; with 786-0 renal, 32.2%; in the experiment with COLO 205 colon, 34.2%; in the experiment on DU-145 prostate it was 58.1%; with K-562 leukemia it was 11.7%. For the same molecule, the growth in the experiment on MALME-3M melanoma was 87.7%; with MDA-MB-231 breast it was 45.9%; with RXF 393 renal, 59.7%; with SF-268 CNS, 50.7%; in the experiment on SF-295 CNS it was 40.7%; in the experiment on SF-539 CNS, -4.69% (active). The results for the growth with UACC-257 melanoma and with M14 melanoma were 88.8% and 32.2%, respectively.

As to `O=C(Nc1ccc(-c2ccnc(Nc3ccc(N4CCOCC4)cc3)n2)cc1)[C@@H]1CCCN1`, the growth is 65.6% in the experiment with NCI-H23 lung; 48.6% with NCI-H226 lung; 67.6% in the experiment on NCI-H322M lung; 33.6% with HOP-62 NSCLC; 50.7% in the experiment on NCI-H460 lung; 50.2% in the experiment with HOP-92 NSCLC. The growth is 48.3% in the experiment on NCI-H522 lung; 45% in the experiment on A549/ATCC NSCLC; 40.3% with 786-0 renal; 44.6% in the experiment with COLO 205 colon; 67.1% in the experiment on DU-145 prostate; 16% in the experiment on K-562 leukemia. Moreover, the growth in the experiment on MALME-3M melanoma is 71.5%; in the experiment on MDA-MB-231 breast it was 48.6%; in the experiment on RXF 393 renal it was 5.11% (active); in the experiment on SF-268 CNS it was 55.6%; with SF-295 CNS, 35.9%; in the experiment with SF-539 CNS, 25.3%. Further, the growth in the experiment on UACC-257 melanoma was 16.8%; in the experiment with M14 melanoma, 51.7%.

`Cc1ccc(NC(=O)c2ccc(CN3CCN(C)CC3)cc2)cc1Nc1nc(-c2cccnc2)cs1`: the growth in the experiment with NCI-H23 lung was 68%; in the experiment with NCI-H226 lung, 38.6%; with NCI-H322M lung it was 90.2%; in the experiment with HOP-62 NSCLC, 60.2%; with NCI-H460 lung, 40.3%; in the experiment on HOP-92 NSCLC it was 93.1%. Besides, the growth with NCI-H522 lung is 17.7%; with A549/ATCC NSCLC, 39.4%; in the experiment with 786-0 renal it was 14.5%; with COLO 205 colon it was 16.1%; with DU-145 prostate it was 76.5%; with K-562 leukemia, 3.08% (active). Moreover, the growth is -9.2% (active) with MALME-3M melanoma; 33.8% in the experiment with MDA-MB-231 breast; 32.9% in the experiment on RXF 393 renal; 70.8% in the experiment with SF-268 CNS; 3.18% (active) in the experiment with SF-295 CNS; -81.5% (active) in the experiment with SF-539 CNS. Further, the growth with UACC-257 melanoma was 17%; with M14 melanoma, 35.5%.

The record behind these values is PubChem BioAssay (NCI).
